Results from PubChem BioAssay AID1159580 (chemical genetic matrix, 2015).
The campaign covered roughly 5,500 compounds. About 2,000 (36%) were called active. Roughly 18% stayed inconclusive and do not appear here. Cut-off read from the data, not from the text of the source: active = normalized growth mostly below about 0.91 (no sharp cut-off); inconclusive = no clear call, values can overlap the other calls; inactive = mostly above about 0.92. The list shows a part of the results.

Test: chemical genetic growth profiling, strain panel (AID 1159580);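 note: tested at 20 µM; growth read once vehicle control cultures reached saturation at 30 °C; 1 = growth at the plate median or of vehicle wells; lower values mean less growth of the strain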
Settings: S. cerevisiae deletion strains, growth OD

Measured: normalized growth

CCN(CC)[N+]([O-])=NO
inactive: locus YHR030C, strain SLT2, active compounds read low 0.974 | locus YHR079C, strain IRE1, active compounds read low 0.986 | locus YJL095W, strain BCK1, active compounds read low 0.987 | locus YJR066W, strain TOR1, active compounds read low 0.931 | locus YLR113W, strain HOG1, active compounds read low 0.961 | locus YNL183C, strain NPR1, active compounds read low 0.935 | locus YOR231W, strain MKK1, active compounds read low 0.966 | locus YPL256C, strain CLN2, active compounds read low 0.951
